Results reported in the supplement of paper PMC10981050.
Values joined by “and” are separate entries in the source; they are usually repeats but may differ in a detail not shown here. Equal values may be shown once. Where a name gives a salt, the structure may show the parent alone.

Tests used:
Assay in all cases: cell viability relative to vehicle control; higher = less cytotoxic
Settings in all cases: 10 µM
[1] = test system: K562
Outline: (§1)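 Each screen used CRISPR-edited mutant and wild-type clones from four leukaemia lines. Compounds were acoustically dispensed at a single 10 µM dose, and CellTiter-Glo luminescence was read after 48 h with the supernatant first removed. Viability was analysed in Genedata Screener and given as percent of the on-plate vehicle control.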

[2] = test system: MARIMO
Outline: as §1

[3] = test system: MOLM14
Outline: as §1

[4] = test system: OCI-AML2
Outline: as §1

SMILES	cell viability ([1]; SRSF2 genotype: SRSF2 P95H/wt)	cell viability ([1]; SRSF2 genotype: SRSF2 wt/wt)	cell viability ([2]; SRSF2 genotype: SRSF2 P95H/wt)	cell viability ([2]; SRSF2 genotype: SRSF2 wt/wt)	cell viability ([3]; SRSF2 genotype: SRSF2 P95H/wt)	cell viability ([3]; SRSF2 genotype: SRSF2 wt/wt)	cell viability ([4]; SRSF2 genotype: P95H/wt)	cell viability ([4]; SRSF2 genotype: wt/wt)
COc1cccc(C(N)=O)c1 [3-Methoxybenzamide]	106% and 99.6%	111%	104%	102%	103%	107%	101%	115%
CCCCCC(O)C=CC1C(O)CC(=O)C1CCCCCCC(=O)O (centres undefined) [Alprostadil(Caverject)]	69.3% and 64.4%	84.2%	82.4%	73.2%	50.1%	22.4%	80.3%	62.1%
C=CC(=O)N1CCC[C@@H](n2nc(-c3ccc(Oc4ccccc4)cc3)c3c(N)ncnc32)C1	35.9% and 57.5%	42.9%	70.9%	89.1%	16.5%	17.8%	44.3%	53.1%
Cc1ccnc(NS(=O)(=O)c2ccc(N)cc2)n1 [Sulfamerazine]	99.9% and 106%	101%	105%	104%	99.7%	107%	107%	89.9%
C[C@H]1CN(C[C@H](Cc2ccccc2)C(=O)NCC(=O)O)CC[C@@]1(C)c1cccc(O)c1 [Alvimopan dihydrate]	110% and 102%	101%	98.5%	112%	102%	103%	94.9%	99.2%
COC(=O)[C@@H]1CC2=CC(=O)CC[C@]2(C)[C@@]23O[C@@H]2C[C@@]2(C)[C@@H](CC[C@@]24CCC(=O)O4)[C@H]13 [Eplerenone]	98.4% and 103%	103%	98%	103%	107%	95.6%	100%	101%
CN(C)CCN1C(=O)c2cccc3cc(N)cc(c23)C1=O [Amonafide]	33.8% and 37.6%	32.1%	7.66%	10.7%	0.3%	0.27%	0.94%	2.97%
Cc1c(C(=O)N2CCOc3ccc(-c4ccc(N)nc4)cc3C2)ccc(S(C)(=O)=O)c1F	84.6% and 89.8%	84.4%	81.4%	76.9%	71.2%	63.6%	70%	67.8%
OCc1c[nH]c2ccccc12 [Indole-3-carbinol]	102% and 107%	99.8%	105%	113%	95.1%	104%	105%	106%
COc1c(C)c2c(c(O)c1C/C=C(\C)CCC(=O)O)C(=O)OC2 [Mycophenolic acid]	49.9% and 48.3%	43.2%	42.2%	41.6%	10.9%	3.65%	13.9%	13%
CN1CCN(C2CCN(C(=O)Nc3cc(Oc4ccc(NC(=O)C5(C(=O)Nc6ccc(F)cc6)CC5)c(F)c4)ccn3)CC2)CC1 [Golvatinib (E7050)]	5.46% and 7.13%	10.1%	61.6%	58.9%	4.27%	8.67%	7.56%	18.6%
c1cc(-c2cnn3cc(-c4ccc(N5CCNCC5)cc4)cnc23)c2cccnc2c1	0.29% and 0.31%	0.27%	0.3%	0.3%	0.26%	0.32%	0.24%	0.25%
CC(C)=CC(=O)O[C@H]1Cc2cc3ccc(=O)oc3cc2OC1(C)C [Decursin]	89.5% and 93.4%	90%	81.6%	88.5%	91.1%	92.5%	83.7%	87%
COc1ccc2cc1Oc1ccc(cc1)C[C@H]1c3cc(c(OC)cc3CCN1C)Oc1c(O)c(OC)cc3c1[C@H](C2)N(C)CC3 [(+)-Fangchinoline]	4.1% and 4.98%	3.92%	12.2%	1.33%	0.71%	0.57%	0.52%	0.71%
CN(C)CCC=C1c2ccccc2CCc2ccccc21 [Amitriptyline HCl]	83.3% and 90.4%	88.2%	77.1%	83%	79%	89.7%	80.7%	89.2%
COCCOc1nc(-c2ccc(Cl)c(Cl)c2)n(-c2ccc(NC(=O)CCl)cc2)n1 [MI-2 (MALT1 inhibitor)]	16% and 8.54%	6.61%	0.5%	0.7%	0.48%	0.53%	0.42%	0.46%
CN(CC(=O)N(Cc1ccc(C2CCCCC2)cc1)c1ccc(C(=O)O)c(O)c1)S(=O)(=O)c1c(F)c(F)c(F)c(F)c1F	38% and 23.1%	13.9%	57.8%	28.6%	0.63%	0.38%	1.74%	5.48%
Cc1[nH]cnc1CN1CCc2c(c3ccccc3n2C)C1=O [Alosetron Hydrochloride]	93.1% and 95.7%	88.6%	93.7%	102%	93.2%	100%	91.6%	101%
CC(C)OC(=O)[C@H](C)N[P@](=O)(OC[C@H]1O[C@@H](n2ccc(=O)[nH]c2=O)[C@](C)(F)[C@@H]1O)Oc1ccccc1 [Sofosbuvir(PSI-7977)]	103% and 102%	95.8%	98.3%	111%	102%	107%	94%	107%

SMILES	cell viability ([1]; SRSF2 genotype: SRSF2 P95H/wt)	cell viability ([1]; SRSF2 genotype: SRSF2 wt/wt)	cell viability ([2]; SRSF2 genotype: SRSF2 P95H/wt)	cell viability ([2]; SRSF2 genotype: SRSF2 wt/wt)	cell viability ([3]; SRSF2 genotype: SRSF2 P95H/wt)	cell viability ([3]; SRSF2 genotype: SRSF2 wt/wt)	cell viability ([4]; SRSF2 genotype: P95H/wt)	cell viability ([4]; SRSF2 genotype: wt/wt)
O=c1c(-c2ccc(O)cc2)coc2cc(O)ccc12 [Daidzein]	99.3% and 97.8%	97.8%	95.4%	96.9%	93.4%	96.7%	92.9%	102%
COc1ccc(C2=N[C@@H](c3ccc(Cl)cc3)[C@@H](c3ccc(Cl)cc3)N2C(=O)N2CCNC(=O)C2)c(OC(C)C)c1 [Nutlin-3]	91.4% and 99.4%	89.2%	87.4%	93.3%	0.14%	1.06%	9.37%	32.1%
CC1(C)[C@@H](O[C@H]2O[C@H](C(=O)O)[C@@H](O)[C@H](O)[C@H]2O[C@@H]2O[C@H](C(=O)O)[C@@H](O)[C@H](O)[C@H]2O)CC[C@]2(C)[C@H]3C(=O)C=C4[C@@H]5C[C@@](C)(C(=O)O)CC[C@]5(C)CC[C@@]4(C)[C@]3(C)CC[C@@H]12 [Ammonium Glycyrrhizinate (AMGZ)]	101% and 111%	107%	107%	102%	104%	106%	112%	95.4%
C=C1CC[C@H](O)C/C1=C/C=C1\CCC[C@]2(C)[C@@H]([C@H](C)/C=C/[C@H](C)C(C)C)CC[C@@H]12 [Vitamin D2 (Ergocalciferol)]	103% and 100%	102%	101%	104%	93.4%	102%	100%	98.3%
O=C(/C=C/c1ccc2ccccc2n1)c1ccncc1	6.76% and 0.53%	0.42%	0.28%	0.4%	0.4%	0.45%	0.31%	0.36%
O=C(O)CCN1C(=O)/C(=C/c2ccc(-c3ccc([N+](=O)[O-])cc3)o2)SC1=S	104% and 106%	111%	100%	98.5%	93.3%	101%	103%	109%
CN1CCN(Cc2ccc(Nc3ncc(Cl)c(Nc4ccccc4S(=O)(=O)N(C)C)n3)cc2)CC1	42.8% and 43%	47.6%	30.3%	4.7%	11.3%	0.64%	2.24%	10.3%
COc1ccc(-c2nc(N3CCOCC3)c3sc(CN(C)c4ncc(C(=O)NO)cn4)cc3n2)cn1	1.16% and 7.95%	2.68%	1.32%	2.78%	0.39%	0.45%	0.79%	1.17%
CC(=O)Nc1ccccc1 [Acetanilide (Antifebrin)]	104%	101%	106%	106%	96.4%	101%	105%	102%
CC(C)(CO)c1cc2cc(NC(=O)C3(c4ccc5c(c4)OC(F)(F)O5)CC3)c(F)cc2n1C[C@@H](O)CO	95.8% and 95.3%	87.5%	92.7%	109%	91.5%	91.7%	95.7%	96%
O=C(O)c1ccc(CN2CCC(CN[C@@H]3C[C@H]3c3ccccc3)CC2)cc1	98.9% and 101%	95.4%	92.3%	91%	98.7%	87.2%	78.3%	91.6%
C=C(C)C1CC=C(C)CC1 (single isomer, unassigned; (+)) [(+)-Dipentene]	114% and 103%	116%	104%	108%	110%	108%	109%	115%
Cc1cc(C)nc(NS(=O)(=O)c2ccc(NC(=S)NC(=O)COc3ccc(Br)cc3Cl)cc2)n1	91.4% and 83.1%	85.5%	82.3%	90.7%	83.5%	91.1%	88.6%	84.6%
N#CC(=Cc1ccc(-c2cc(Cl)ccc2Cl)o1)C(=O)Nc1cccc2ncccc12	101% and 104%	91.8%	99.1%	99.8%	116%	112%	88.3%	92%
Cc1cc(C)c(CNC(=O)c2cc(-c3ccc(N4CCN(C)CC4)nc3)cc3c2c(C)cn3C(C)C)c(=O)[nH]1	83.8% and 78.9%	86%	90.1%	94.2%	80.4%	83.3%	70.6%	82.2%
C[C@H]1CO[C@@H]2Cn3cc(C(=O)NCc4ccc(F)cc4F)c(=O)c(O)c3C(=O)N12	84.6% and 81.9%	71.5%	90.2%	95.4%	92.8%	88.8%	83.9%	86.6%
O=C(O)C(Cc1c[nH]c2ccccc12)N1C(=O)c2ccccc2C1=O (centres undefined)	104% and 96.9%	103%	96.8%	104%	99.2%	99.3%	93.2%	98.5%
Cc1ccc(Nc2cc(N[C@@H]3CCCC[C@@H]3N)nnc2C(N)=O)nc1C	80.8% and 84.1%	80.7%	76.2%	79%	18.6%	18%	15.1%	25.2%
Cc1[nH]c(/C=C2\C(=O)Nc3ccc(S(=O)(=O)Cc4c(Cl)cccc4Cl)cc32)c(C)c1C(=O)N1CCC[C@@H]1CN1CCCC1	0.5% and 0.24%	81.8%	76.3%	87.6%	42%	46.8%	0.12%	0.09%
